# Inconclusive results are not listed. A call without a number means that no potency is given here. Values without a mark were called inactive. Activity calls are given as the source filed them. Calls come from the whole dose curve; as a rule, active = well fitted curve in the direction sought with a large enough effect; inconclusive = small, poorly fitted or top-dose-only effect, or another doubt; inactive = no such curve, though single readings can be large; an effect the other way counts as inactive or inconclusive.
# Key:
# MCC-13 = test: qHTS assay to identify novel small-molecules to repurpose for Merkel cell carcinoma treatment (AID 1296009); settings: MCC and control cell lines, CellTiter-Glo viability, 72 h; series mostly up to 46 µM; note: nearly all actives have a fitted effect of over 60% in size
# In short: (§1)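 CellTiter-Glo luminescence after 72 hr compound exposure at 37 degree celsius gave cell viability. Libraries NPC and MIPE were run as 8- and 11-point dose responses; RLUs normalized to DMSO (negative) and no-cell (cytotoxicity) controls.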
# MCC-26 = test: as above; settings: MCC and control cell lines, CellTiter-Glo viability, 72 h; series mostly up to 46 µM
# In short: as §1
# MKL-2 = test: as above; settings: MCC and control cell lines, CellTiter-Glo viability, 72 h; series mostly up to 46 µM
# In short: as §1
# UISO = test: as above; settings: MCC and control cell lines, CellTiter-Glo viability, 72 h; series mostly up to 46 µM
# In short: as §1
# C33A = test: Primary qHTS to identify gynecologic anti-cancer compounds using libraries of approved drugs and bioactive compounds (AID 1345084); settings: Gynecologic cancer cell panel viability, ATPlite luminescence, 48 h; series mostly up to 57.5 µM; note: nearly all actives have a fitted effect of over 55% in size
# In short: (§2)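 48 h compound exposure at 37 C, 5% CO2; five-point qHTS. ATPlite luminescence readout of cell ATP.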
# CASKI = test: as above; settings: Gynecologic cancer cell panel viability, ATPlite luminescence, 48 h; series mostly up to 57.5 µM
# In short: as §2
# Es-2 = test: as above; settings: Gynecologic cancer cell panel viability, ATPlite luminescence, 48 h; series mostly up to 57.5 µM
# In short: as §2
# HeLa = test: as above; settings: Gynecologic cancer cell panel viability, ATPlite luminescence, 48 h; series mostly up to 57.5 µM
# In short: as §2
# Hek293T = test: as above; settings: Gynecologic cancer cell panel viability, ATPlite luminescence, 48 h, control line for the selectivity index; series mostly up to 57.5 µM
# In short: as §2
# JEG-3 = test: as above; settings: Gynecologic cancer cell panel viability, ATPlite luminescence, 48 h; series mostly up to 57.5 µM
# In short: as §2
# OV90 = test: as above; settings: Gynecologic cancer cell panel viability, ATPlite luminescence, 48 h; series mostly up to 57.5 µM
# In short: as §2
# PA-1 = test: as above; settings: Gynecologic cancer cell panel viability, ATPlite luminescence, 48 h; series mostly up to 57.5 µM
# In short: as §2
# SKOV3 = test: as above; settings: Gynecologic cancer cell panel viability, ATPlite luminescence, 48 h; series mostly up to 57.5 µM
# In short: as §2
# Tov-21-G = test: as above; settings: Gynecologic cancer cell panel viability, ATPlite luminescence, 48 h; series mostly up to 57.5 µM
# In short: as §2
# Tov112D = test: as above; settings: Gynecologic cancer cell panel viability, ATPlite luminescence, 48 h; series mostly up to 57.5 µM
# In short: as §2
# [1] = Drug repurposing screens with cells derived from glioblastoma tumor samples (AID 1345199); settings: GBM patient neurospheres viability, ATP luminescence, 48 h; note: nearly all actives have a fitted effect of over 40% in size
# In short: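 Primary testing used CD133+ neurospheres from four GBM patients, seven concentrations, 48 h exposure and ATP-based viability; confirmation added three slower-growing patient lines.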
# WaGa = test: qHTS assay to identify novel small-molecules to repurpose for Merkel cell carcinoma treatment (AID 1296009); settings: MCC and control cell lines, CellTiter-Glo viability, 72 h; series mostly up to 46 µM; note: nearly all actives have a fitted effect of over 60% in size
# In short: as §1
# CAOV3 = test: Primary qHTS to identify gynecologic anti-cancer compounds using libraries of approved drugs and bioactive compounds (AID 1345084); settings: Gynecologic cancer cell panel viability, ATPlite luminescence, 48 h; series mostly up to 57.5 µM; note: nearly all actives have a fitted effect of over 55% in size
# In short: as §2
# MKL-1 = test: qHTS assay to identify novel small-molecules to repurpose for Merkel cell carcinoma treatment (AID 1296009); settings: MCC and control cell lines, CellTiter-Glo viability, 72 h; series mostly up to 46 µM; note: nearly all actives have a fitted effect of over 60% in size
# In short: as §1
# [2] = at 45.9 µM (top of the series), tumour line B
# Potency is the fitted concentration of half-maximal effect.
smiles,measurement,setting,value
Oc1ccc([C@H]2CNCc3c2ccc(O)c3O)cc1O,Potency,MCC-13,inactive
same,Potency,MCC-26,inactive
same,Potency,MKL-2,13.3 µM (active)
same,Potency,UISO,inactive
same,Potency,C33A,inactive
same,Potency,CASKI,inactive
same,Potency,Es-2,inactive
same,Potency,HeLa,inactive
same,Potency,Hek293T,inactive
same,Potency,JEG-3,inactive
same,Potency,OV90,inactive
same,Potency,PA-1,inactive
same,Potency,SKOV3,inactive
same,Potency,Tov-21-G,inactive
same,Potency,Tov112D,inactive
same,"activity, negative = cell killing",[1]; [2],-19.9%
same,"activity, negative = cell killing","[1]; at 45.9 µM (top of the series), tumour line D",-11.1%
same,"activity, negative = cell killing","[1]; at 46 µM (top of the series), tumour line A",-27.2%
C[C@]12Cc3nonc3C[C@@H]1CC[C@@H]1[C@@H]2CC[C@@]2(C)[C@H]1CC[C@]2(C)O,Potency,MCC-13,inactive
same,Potency,MCC-26,inactive
same,Potency,WaGa,18.8 µM (active)
same,Potency,C33A,inactive
same,Potency,CAOV3,inactive
same,Potency,CASKI,inactive
same,Potency,Es-2,inactive
same,Potency,HeLa,2.82 µM (active)
same,Potency,Hek293T,inactive
same,Potency,JEG-3,inactive
same,Potency,OV90,inactive
same,Potency,SKOV3,inactive
same,Potency,Tov-21-G,inactive
same,Potency,Tov112D,inactive
same,"activity, negative = cell killing",[1]; [2],-26.1%
same,Potency,[1]; tumour line A,12.6 µM (active)
N#Cc1nn(-c2c(Cl)cc(C(F)(F)F)cc2Cl)c(N)c1S(=O)C(F)(F)F (stereo not given),Potency,MCC-13,inactive
same,Potency,MCC-26,inactive
same,Potency,MKL-2,23.7 µM (active)
same,Potency,C33A,inactive
same,Potency,CAOV3,inactive
same,Potency,CASKI,inactive
same,Potency,Es-2,inactive
same,Potency,HeLa,inactive
same,Potency,JEG-3,inactive
same,Potency,OV90,inactive
same,Potency,PA-1,inactive
same,Potency,Tov-21-G,inactive
same,Potency,Tov112D,inactive
same,"activity, negative = cell killing",[1]; [2],-25.5%
CCCCCCCCCCCC[N+](C)(C)CCOc1ccccc1,Potency,MCC-26,23.7 µM (active)
same,Potency,MKL-1,2.66 µM (active)
same,Potency,MKL-2,1.06 µM (active)
same,Potency,UISO,9.44 µM (active)
same,Potency,WaGa,4.22 µM (active)
same,Potency,Es-2,31.6 µM (active)
same,Potency,HeLa,31.6 µM (active)
same,Potency,JEG-3,inactive
same,Potency,[1]; tumour line A,12.6 µM (active)
same,Potency,[1]; tumour line B,15.8 µM (active)
same,Potency,[1]; tumour line D,11.2 µM (active)
CCC(=O)C(CCN(C)C)(c1ccccc1)c1ccccc1,Potency,MCC-13,inactive
same,Potency,MCC-26,inactive
same,Potency,MKL-1,inactive
same,Potency,UISO,inactive
same,Potency,C33A,inactive
same,Potency,CAOV3,inactive
same,Potency,CASKI,inactive
same,Potency,Es-2,inactive
same,Potency,HeLa,inactive
same,Potency,Hek293T,inactive
same,Potency,JEG-3,inactive
same,Potency,OV90,inactive
same,Potency,PA-1,inactive
same,Potency,SKOV3,inactive
same,Potency,Tov-21-G,inactive
same,Potency,Tov112D,inactive
CC(CC(C#N)(c1ccccc1)c1ccccc1)N(C)C (stereo not given),Potency,MCC-26,inactive
same,Potency,MKL-1,inactive
same,Potency,WaGa,43.3 µM (active)
same,Potency,C33A,inactive
same,Potency,CAOV3,inactive
same,Potency,CASKI,inactive
same,Potency,Es-2,inactive
same,Potency,HeLa,inactive
same,Potency,Hek293T,inactive
same,Potency,JEG-3,inactive
same,Potency,PA-1,inactive
same,Potency,Tov-21-G,inactive
same,Potency,Tov112D,inactive
CC[C@]1(O)CC[C@H]2[C@@H]3CCC4=CCCC[C@@H]4[C@H]3CC[C@@]21C,Potency,MCC-26,inactive
same,Potency,MKL-1,inactive
same,Potency,MKL-2,inactive
same,Potency,WaGa,inactive
same,Potency,CASKI,inactive
same,Potency,JEG-3,inactive
same,"activity, negative = cell killing",[1]; [2],-25.8%
same,Potency,[1]; tumour line A,10 µM (active)
O=C1NCN(c2ccccc2)C12CCN(CCCOc1ccc(F)cc1)CC2,Potency,MCC-13,inactive
same,Potency,MKL-1,inactive
same,Potency,MKL-2,inactive
same,Potency,UISO,inactive
same,Potency,WaGa,inactive
same,Potency,C33A,inactive
same,Potency,CAOV3,inactive
same,Potency,CASKI,inactive
same,Potency,Es-2,inactive
same,Potency,HeLa,inactive
same,Potency,JEG-3,inactive
same,Potency,OV90,inactive
same,Potency,PA-1,inactive
same,Potency,SKOV3,inactive
same,Potency,Tov-21-G,inactive
same,Potency,Tov112D,inactive
Clc1ccc(CO/N=C(\Cn2ccnc2)c2ccc(Cl)cc2Cl)c(Cl)c1,Potency,MCC-26,inactive
same,Potency,C33A,inactive
same,Potency,CAOV3,inactive
same,Potency,CASKI,inactive
same,Potency,Es-2,inactive
same,Potency,HeLa,inactive
same,Potency,Hek293T,inactive
same,Potency,JEG-3,inactive
same,Potency,SKOV3,inactive
same,Potency,Tov-21-G,inactive
same,Potency,Tov112D,inactive
same,Potency,[1]; tumour line A,2.82 µM (active)
same,Potency,[1]; tumour line D,11.2 µM (active)

# From PubChem BioAssay (NCATS)
